The record followed here is PubChem BioAssay (NCATS).

Results filed as inconclusive are left out. Unmarked numbers belong to inactive results. Activity calls are given as the source filed them. Calls follow the shape of the dose curve; as a rule, active = well fitted curve in the direction sought with a large enough effect in the repeat runs; inconclusive = weak or mixed curves; inactive = no such curve, though single readings can be large; an effect the other way counts as inactive or inconclusive.
% is scaled to controls: 0 for no effect and ±100 for the full control effect; potency is read from the fitted curve at half-maximal effect.
Also: nearly all actives have a fitted effect of over 55% in size.

Chain of Cytochrome P450 2C9 (Homo sapiens) (P11712 whole entry, looked up): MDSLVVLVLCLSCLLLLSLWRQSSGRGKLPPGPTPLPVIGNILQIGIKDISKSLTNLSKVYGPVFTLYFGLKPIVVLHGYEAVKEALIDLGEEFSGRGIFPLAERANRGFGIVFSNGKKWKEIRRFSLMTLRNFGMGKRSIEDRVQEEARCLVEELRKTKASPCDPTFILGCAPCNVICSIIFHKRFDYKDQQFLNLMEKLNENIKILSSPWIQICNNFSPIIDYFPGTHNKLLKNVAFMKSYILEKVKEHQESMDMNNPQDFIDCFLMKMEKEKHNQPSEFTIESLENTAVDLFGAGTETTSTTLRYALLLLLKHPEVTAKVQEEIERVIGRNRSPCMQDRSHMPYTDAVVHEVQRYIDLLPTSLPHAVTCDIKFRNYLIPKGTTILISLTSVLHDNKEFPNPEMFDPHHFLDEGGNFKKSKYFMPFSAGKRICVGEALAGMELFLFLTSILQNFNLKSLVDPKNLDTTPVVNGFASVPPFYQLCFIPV

For one test, the target named is Cytochrome P450 2D6 (Homo sapiens) (UniProt P10635). The test can be described thus: Cytochrome P450 family 2 subfamily D member 6 (CYP2D6) small molecule antagonists: luciferase biochemical (cell-free) qHTS assay (AID 1645840). Particulars: P450-Glo CYP2D6 enzyme, luciferin luminescence, 1 h; series mostly up to 57.4 µM; activity change, negative = inhibition: at the top concentration. The method in brief: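 P450-Glo luminescent screen: recombinant CYP2D6 enzyme–proluciferin substrate mix preincubated with compound 10 min at room temperature, then NADPH regeneration added for 1 h at room temperature. Detection reagent added for 20 min; luciferin light read as relative luminescence units.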
Chain of Cytochrome P450 2D6 (Homo sapiens) (P10635 whole entry, looked up): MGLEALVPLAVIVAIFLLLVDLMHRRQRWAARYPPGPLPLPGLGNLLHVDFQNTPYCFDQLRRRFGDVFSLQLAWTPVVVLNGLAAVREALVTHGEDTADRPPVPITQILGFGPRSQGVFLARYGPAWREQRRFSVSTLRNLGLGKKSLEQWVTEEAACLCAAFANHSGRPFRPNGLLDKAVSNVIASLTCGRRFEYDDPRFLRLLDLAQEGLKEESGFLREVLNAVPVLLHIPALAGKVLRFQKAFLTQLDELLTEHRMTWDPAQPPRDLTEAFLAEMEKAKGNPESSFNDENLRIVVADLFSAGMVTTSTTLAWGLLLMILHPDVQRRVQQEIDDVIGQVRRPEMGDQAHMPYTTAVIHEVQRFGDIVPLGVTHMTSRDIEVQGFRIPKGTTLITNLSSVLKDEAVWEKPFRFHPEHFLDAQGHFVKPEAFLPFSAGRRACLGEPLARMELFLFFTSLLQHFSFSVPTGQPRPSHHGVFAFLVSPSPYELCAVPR
Consider `Cn1cc(-c2ccc(S(=O)(=O)n3ccc(/C=C/C(=O)Nc4ccccc4N)c3)cc2)cn1`, for which the Potency is 2.68 µM (active).

Turning to `C=CC(=O)Nc1cccc(Nc2nc(Nc3ccc(NC4CN(CCF)C4)cc3OC)ncc2C(F)(F)F)c1`, the Potency was 13.5 µM (active).

Take `C[C@@H](NC(=O)c1ccc(C#Cc2cccc(F)c2)cn1)C(C)(C)O`: the “activity change, negative = inhibition” value was -7.83%.

Turning to `CCCCNc1ncc2c(-c3ccc(S(=O)(=O)N4CCOCC4)cc3)nn(C3CCC(O)CC3)c2n1` (stereo not given), the “activity change, negative = inhibition” value was 5.97%.

For `COCC(=O)NC/C=C/c1ccc2ncnc(Nc3ccc(Oc4ccc(C)nc4)c(C)c3)c2c1`, the Potency is 10.7 µM (active).

`N#Cc1cnc2c(Cl)cc(NCc3cn(CCN4CCCCCC4)nn3)cc2c1Nc1ccc(F)c(Cl)c1`: the Potency is 0.849 µM (active).

With `COc1cc2c(cc1-c1c(C)noc1C)ncc1[nH]c(=O)n(C(C)c3ccccn3)c12` (stereo not given), the “activity change, negative = inhibition” value is -26.4%.

Consider `COc1ccccc1OCCNCC(O)CCOc1cccc2[nH]c3ccccc3c12` (stereo not given), for which the Potency was 0.301 µM (active).

For `COc1cc2c(cc1OCCCN1CCCC1)N=C(N)C21CCC1`, the Potency is 23.9 µM (active).

Take `CC[C@@H](Nc1c(Nc2cccc(C(=O)N(C)C)c2O)c(=O)c1=O)c1cc(C(C)C)co1`: the Potency is 16.9 µM (active).

Turning to `O=C(NCCCc1ccccc1)C1CCC(CNS(=O)(=O)c2cccc3nsnc23)CC1` (stereo not given), the Potency is 10.7 µM (active).

For `O=S1(=O)CCN(Cc2cc(NCC3CCOCC3)c3[nH]c(-c4ccccc4)cc3c2)CC1`, the Potency was 12 µM (active).

For `CCOC(=O)N1CCC(CN(Cc2ccc(Cl)cc2)Cc2ccc([N+](=O)[O-])s2)C1` (stereo not given), the Potency is 3.01 µM (active).

For `CN1CCN(Cc2ccc(NC(=O)Cc3ccc(Oc4cc(NC(=O)C5CC5)ncn4)cc3)cc2C(F)(F)F)CC1`, the Potency was 15.1 µM (active).

Consider `CCCNCCc1ccc(NS(=O)(=O)c2ccc(OC(F)(F)F)cc2)cc1`, for which the Potency was 1.34 µM (active).

For `CC(F)(F)CN1CCOc2c(nn(-c3ccccc3Cl)c2-c2ccc(Cl)cc2)C1=O`, the Potency was 13.5 µM (active).

Consider `Fc1ccc(-n2cc(CCCCN3CCC4(CC3)OCc3ccccc34)c3ccccc32)cc1`, for which the Potency was 0.601 µM (active).

On to `Cc1cccc(CC(=O)N2CCc3c2ccc(-c2cn(C)c4ncnc(N)c24)c3F)n1`, for which the “activity change, negative = inhibition” value was -18.7%.

Consider `O=C(NCCN1CCN(c2cccc3c2OCCO3)CC1)c1ccc(F)cc1`, for which the Potency is 12 µM (active).

On to `CC(C)c1ccc(NC(=O)c2cccs2)c(-c2nc3ccccc3[nH]c2=O)c1`, for which the Potency is 13.5 µM (active).

In the case of `COC(=O)c1ccc(N2CCN(C)CC2)c(NC(=O)c2cccc(OC)c2)c1`, the Potency was 6.01 µM (active).

For `Cc1c(C(=O)NCc2cccnc2)nn(-c2ccc(Cl)cc2Cl)c1-c1ccc(Cl)cc1`, the Potency is 0.213 µM (active).

`C[C@@H]1CCCN1CCc1cc2cc(-c3ccc(C#N)cc3)ccc2o1`: the Potency is 13.5 µM (active).

Regarding `CNC1CN(c2ccc3c(=O)c(C(=O)O)cn(-c4nccs4)c3n2)CC1OC` (stereo not given), the activity change, negative = inhibition is 16.1% [at 11.5 µM].

For the compound `O=C(NCCCCN1CCN(c2cccc(Cl)c2Cl)CC1)c1cc2ccccc2s1`, the Potency was 0.301 µM (active).

With `Cc1[nH]c(/C=C2\C(=O)Nc3ccc(F)cc32)c(C)c1C(=O)NCCN1CCCC1`, the “activity change, negative = inhibition” value is 0.658%.

For `Cc1cc(C)cc(-c2cnc3cc(Cl)c(-c4cccc(O)c4)cc3c2OCCCN)c1`, the Potency was 7.56 µM (active).

For the compound `C[C@H](Oc1cc(-n2cnc3ccc(CN4CCN(C)CC4)cc32)sc1C(N)=O)c1ccccc1C(F)(F)F`, the Potency was 21.3 µM (active).

For the compound `Cc1cc(C)nc(SCC(=O)Nc2ncc(Cc3cccc4ccccc34)s2)n1`, the “activity change, negative = inhibition” value is -3.27%.

As to `Cc1cc(C)c(-n2cc(C)c3c(Cl)nc(C)nc32)c(C)c1`, the “activity change, negative = inhibition” value is -21.2%.

Turning to `O=C(NCCN1CCC(n2c(=O)[nH]c3ccccc32)CC1)c1ccc2ccccc2c1`, the Potency is 12 µM (active).

Turning to `Cc1noc(C)c1-c1cc(O)cc(C(O)c2ccccc2)c1` (stereo not given), the Potency was 16.9 µM (active).

In the case of `O=C(NCCO)c1cccc(-c2cc(Nc3ccc(OC(F)(F)F)cc3)ncn2)c1`, the Potency is 23.9 µM (active).

`CCOC(=O)C1(CCOc2ccccc2)CCN(Cc2ccc(O)c(Cl)c2)CC1`: the Potency is 0.425 µM (active).

`CCCCNc1ncc(C(=O)NCc2ccc(-n3ccnc3)cc2)c(NC2CCC(O)CC2)n1` (stereo not given): the Potency is 0.674 µM (active).

In the case of `COC(=O)N1CCC(n2ncc3c(N4CCOCC4)nc(-c4ccc(NC(=O)NC5CC5)cc4)nc32)CC1`, the Potency was 16.9 µM (active).

For the compound `C[C@@H](Nc1ncnc2[nH]c(-c3ccc(O)cc3)cc12)c1ccccc1`, the Potency is 1.34 µM (active).

For `C=CC(=O)N1CCN(C(=O)CNc2cc(-c3ccccc3Cl)c(Cl)cc2OC)CC1`, the Potency is 12 µM (active).

With `O=C(NCC1(c2nc(-c3ccccc3)cs2)CCOCC1)c1cccc(-c2noc(C(F)(F)F)n2)c1`, the “activity change, negative = inhibition” value was -8.34%.

Regarding `COc1cc(/C=N\NC(=O)c2ccc3c(c2)OCO3)ccc1OCc1ccccc1`, the Potency was 2.39 µM (active).

The next test addresses Cytochrome P450 2C9 (Homo sapiens) (UniProt P11712). The test can be described thus: Cytochrome P450 family 2 subfamily C member 9 (CYP2C9) small molecule antagonists: luciferase biochemical (cell-free) qHTS assay (AID 1645842). The settings on record: P450-Glo CYP2C9 enzyme assay, luciferin luminescence; series mostly up to 57.4 µM; activity change, negative = inhibition: at the top concentration. In short, it runs like this:
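Luminescence, after 20 min with luciferin detection reagent, reflected CYP2C9 turnover during a 1 h NADPH-driven reaction at 37C. Enzyme-substrate mix contained 0.4% bovine serum albumin and was preincubated with compound 10 min at room temperature.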
Regarding `Cn1cc(-c2ccc(S(=O)(=O)n3ccc(/C=C/C(=O)Nc4ccccc4N)c3)cc2)cn1`, the Potency is 0.849 µM (active).

In the case of `C=CC(=O)Nc1cccc(Nc2nc(Nc3ccc(NC4CN(CCF)C4)cc3OC)ncc2C(F)(F)F)c1`, the Potency is 0.268 µM (active).

`C[C@@H](NC(=O)c1ccc(C#Cc2cccc(F)c2)cn1)C(C)(C)O`: the Potency was 16.9 µM (active).

In the case of `CCCCNc1ncc2c(-c3ccc(S(=O)(=O)N4CCOCC4)cc3)nn(C3CCC(O)CC3)c2n1` (stereo not given), the Potency was 9.52 µM (active).

As to `COCC(=O)NC/C=C/c1ccc2ncnc(Nc3ccc(Oc4ccc(C)nc4)c(C)c3)c2c1`, the Potency is 8.49 µM (active).

With `N#Cc1cnc2c(Cl)cc(NCc3cn(CCN4CCCCCC4)nn3)cc2c1Nc1ccc(F)c(Cl)c1`, the Potency is 3.38 µM (active).

On to `COc1cc2c(cc1-c1c(C)noc1C)ncc1[nH]c(=O)n(C(C)c3ccccn3)c12` (stereo not given), for which the Potency is 5.35 µM (active).

For the compound `COc1ccccc1OCCNCC(O)CCOc1cccc2[nH]c3ccccc3c12` (stereo not given), the Potency is 0.301 µM (active).

On to `COc1cc2c(cc1OCCCN1CCCC1)N=C(N)C21CCC1`, for which the “activity change, negative = inhibition” value is -10.9%.

In the case of `CC[C@@H](Nc1c(Nc2cccc(C(=O)N(C)C)c2O)c(=O)c1=O)c1cc(C(C)C)co1`, the Potency is 5.35 µM (active).

Turning to `O=C(NCCCc1ccccc1)C1CCC(CNS(=O)(=O)c2cccc3nsnc23)CC1` (stereo not given), the Potency was 9.52 µM (active).

Turning to `O=S1(=O)CCN(Cc2cc(NCC3CCOCC3)c3[nH]c(-c4ccccc4)cc3c2)CC1`, the Potency was 3.38 µM (active).

Take `CCOC(=O)N1CCC(CN(Cc2ccc(Cl)cc2)Cc2ccc([N+](=O)[O-])s2)C1` (stereo not given): the Potency was 4.25 µM (active).

As for `CN1CCN(Cc2ccc(NC(=O)Cc3ccc(Oc4cc(NC(=O)C5CC5)ncn4)cc3)cc2C(F)(F)F)CC1`, the Potency is 19 µM (active).

`CCCNCCc1ccc(NS(=O)(=O)c2ccc(OC(F)(F)F)cc2)cc1`: the Potency is 8.49 µM (active).

For the compound `CC(F)(F)CN1CCOc2c(nn(-c3ccccc3Cl)c2-c2ccc(Cl)cc2)C1=O`, the Potency is 13.5 µM (active).

On to `Fc1ccc(-n2cc(CCCCN3CCC4(CC3)OCc3ccccc34)c3ccccc32)cc1`, for which the Potency was 2.39 µM (active).

On to `Cc1cccc(CC(=O)N2CCc3c2ccc(-c2cn(C)c4ncnc(N)c24)c3F)n1`, for which the Potency is 10.7 µM (active).

With `O=C(NCCN1CCN(c2cccc3c2OCCO3)CC1)c1ccc(F)cc1`, the Potency is 19 µM (active).

Take `CC(C)c1ccc(NC(=O)c2cccs2)c(-c2nc3ccccc3[nH]c2=O)c1`: the Potency is 10.7 µM (active).

Consider `COC(=O)c1ccc(N2CCN(C)CC2)c(NC(=O)c2cccc(OC)c2)c1`, for which the “activity change, negative = inhibition” value was 1.67%.

In the case of `Cc1c(C(=O)NCc2cccnc2)nn(-c2ccc(Cl)cc2Cl)c1-c1ccc(Cl)cc1`, the Potency was 5.35 µM (active).

On to `C[C@@H]1CCCN1CCc1cc2cc(-c3ccc(C#N)cc3)ccc2o1`, for which the “activity change, negative = inhibition” value is 2.5%.

Regarding `CNC1CN(c2ccc3c(=O)c(C(=O)O)cn(-c4nccs4)c3n2)CC1OC` (stereo not given), the activity change, negative = inhibition was 4.23% [at 11.5 µM].

Regarding `O=C(NCCCCN1CCN(c2cccc(Cl)c2Cl)CC1)c1cc2ccccc2s1`, the Potency is 3.79 µM (active).

For `Cc1[nH]c(/C=C2\C(=O)Nc3ccc(F)cc32)c(C)c1C(=O)NCCN1CCCC1`, the “activity change, negative = inhibition” value was -1.72%.

In the case of `Cc1cc(C)cc(-c2cnc3cc(Cl)c(-c4cccc(O)c4)cc3c2OCCCN)c1`, the Potency was 1.2 µM (active).

Turning to `C[C@H](Oc1cc(-n2cnc3ccc(CN4CCN(C)CC4)cc32)sc1C(N)=O)c1ccccc1C(F)(F)F`, the Potency was 6.74 µM (active).

Regarding `Cc1cc(C)nc(SCC(=O)Nc2ncc(Cc3cccc4ccccc34)s2)n1`, the Potency is 10.7 µM (active).

In the case of `Cc1cc(C)c(-n2cc(C)c3c(Cl)nc(C)nc32)c(C)c1`, the Potency is 10.7 µM (active).

With `O=C(NCCN1CCC(n2c(=O)[nH]c3ccccc32)CC1)c1ccc2ccccc2c1`, the Potency is 7.56 µM (active).

Turning to `Cc1noc(C)c1-c1cc(O)cc(C(O)c2ccccc2)c1` (stereo not given), the Potency is 0.849 µM (active).

As to `O=C(NCCO)c1cccc(-c2cc(Nc3ccc(OC(F)(F)F)cc3)ncn2)c1`, the Potency was 21.3 µM (active).

Regarding `CCOC(=O)C1(CCOc2ccccc2)CCN(Cc2ccc(O)c(Cl)c2)CC1`, the Potency was 6.01 µM (active).

Take `CCCCNc1ncc(C(=O)NCc2ccc(-n3ccnc3)cc2)c(NC2CCC(O)CC2)n1` (stereo not given): the Potency is 0.849 µM (active).

As for `COC(=O)N1CCC(n2ncc3c(N4CCOCC4)nc(-c4ccc(NC(=O)NC5CC5)cc4)nc32)CC1`, the Potency was 3.38 µM (active).

`C[C@@H](Nc1ncnc2[nH]c(-c3ccc(O)cc3)cc12)c1ccccc1`: the Potency is 1.2 µM (active).

For the compound `C=CC(=O)N1CCN(C(=O)CNc2cc(-c3ccccc3Cl)c(Cl)cc2OC)CC1`, the Potency is 3.01 µM (active).

Take `O=C(NCC1(c2nc(-c3ccccc3)cs2)CCOCC1)c1cccc(-c2noc(C(F)(F)F)n2)c1`: the Potency is 3.01 µM (active).

Regarding `COc1cc(/C=N\NC(=O)c2ccc3c(c2)OCO3)ccc1OCc1ccccc1`, the Potency was 2.39 µM (active).
